Most compounds without a hit are left out; they make up all but 12% or so of the library.
Sm TGR inh: inhibitors of Schistosoma mansoni thioredoxin glutathione reductase; Potency, µM (doses to about 114 µM), for inactives: at the top dose activity change, negative = inhibition, actives largely listed as inhibitors; purified TGR, DTNB reduction, TNB absorbance 405 nm; Q962Y6; hit rate 3% among 360,000; active = well fitted inhibition curve with a large enough effect; inconclusive = small, poorly fitted or top-dose-only effect; inactive = no such curve, though single readings can be large or run the other way; also: potency is read from the fitted curve at half-maximal effect; % is scaled to controls: 0 for no effect and ±100 for the full control effect; nearly all actives have a fitted effect of over 60% in size
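TGR 20 nM + NADPH 100 uM (dispensed conc.), cpd preinc 15 min RT; start with NADPH (500 uM addition) then DTNB (15 mM addition). Kinetic TNB absorbance, 405 nm filter. Four-parameter Hill fit across titration.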
FMDV antiviral: blocks foot and mouth disease virus | FMDV antiviral cell-based qHTS | Potency, µM (titrated, usually from 57.9 µM), for inactives: top-dose activity change, negative = inhibition, usual class: inhibitors | hit rate 1.2% among 410,000; calls by dose curve; tested in HEK293T cells; also: read-out not given here; potency is read from the fitted curve at half-maximal effect; % is scaled to controls: 0 for no effect and ±100 for the full control effect; nearly all actives have a fitted effect of over 45% in size
Shiga inhibitor: inhibitors of Shiga toxin in Vero cells; AID 2315; inhibition, % at 38.7 µM; Vero cells, Shiga toxin protein synthesis inhibition reporter; hit rate 9.2% among 290,000; in the data active = inhibition mostly above about 28%, no sharp cut-off; inactive = mostly below about 43%; also: 0% is about no effect
Cycloheximide cs: counter-screen hit for Shiga toxin inhibitors, cycloheximide; cell reporter, cycloheximide protein synthesis inhibition counterscreen; AID 2314; max response, %; hit rate 12% among 300,000; in the data active = max response mostly above about 13%, no sharp cut-off; inactive = mostly below about 14%; also: read at 38.3 µM for the half of the compounds with a filed dose; 0% is about no effect
Active calls of the source: *; u = inconclusive; x = no result shown; + = active, no number.

SMILES | Sm TGR inh | FMDV antiviral | Shiga inhibitor | Cycloheximide cs
Cc1ccc(NC(=O)Cn2cc(C(=O)C3CCCCC3)c3ccccc32)cc1 | 1% | -14% | x | x
COC(=O)c1ccc(NC(=O)c2ccc3nccnc3c2)cc1 | 1% | -3% | 43 | 11
CC(=O)N=c1c(C#N)cc2c(=O)n3cccc(C)c3nc2n1Cc1ccco1 | 28µM* | -4% | -4 | -2
O=c1c(Br)ccc(Br)cc1Br | x | 20µM* | x | x
COc1cc(C(=O)ON=C2C=C(C)C(=O)C(C)=C2)cc(OC)c1OC | -4% | -16% | -26 | 8
COc1ccc(N/N=C(\C#N)C(N)=O)cc1 | -16% | 24% | 43 | 13*
COc1ccc(C(CC(=O)Nc2cc(Cl)c(OC)cc2OC)N2Cc3ccccc3C2=O)cc1 (centres undefined) | -2% | 56% | x | x
CN(C(=O)c1ccc2c(Cl)c3c(nc2c1)CCC3)c1ccccc1 | -13% | 28% | 94* | 45*
CCc1ccc(Cn2c(CNS(=O)(=O)c3ccc(Cl)s3)nc3cccnc32)cc1 | 12% | 72% | x | x
CCC[C@H](NC(=O)[C@H](Cc1ccc(O[S+](=O)([O-])O)cc1)NC(=O)OC(C)(C)C)C(=O)NCC(=O)N[C@@H](Cc1c[nH]c2ccccc12)C(=O)N[C@@H](CCC)C(=O)N[C@@H](CC(=O)OCCc1ccccc1)C(=O)O | x | x | -10 | -7
Cc1cccc(N/N=C/c2ccc(C)s2)c1 | -14% | 62% | 80* | 40*
CC(=O)OC1CC[C@]2(C)C(CC(OC(C)=O)[C@]3(C)C2CC[C@@]2(C)C(c4ccoc4)OC(=O)C4O[C@]432)C1(C)C (some centres undefined) | x | -10% | x | x
CCOC(=O)c1cccc(NC(=O)CSc2nc3cccnc3n2C)c1 | -22% | 18µM* | -5 | 2
CCc1ccc(-c2nc(CSCC(=O)NCc3ccc(C)cc3)c(C)o2)cc1 | -17% | -11% | x | x
Cc1cc(C)c(S(=O)(=O)NCC(c2cccs2)S(=O)(=O)c2ccccc2)c(C)c1 (centres undefined) | 0.32µM* | 10% | x | x
COc1ccc(-c2cc(C(F)(F)F)n3nc(C(=O)Nc4cccc(Cl)c4Cl)cc3n2)cc1OC | -6% | -11% | x | x
COc1ccccc1CNC(=O)CCC1N=C2c3ccccc3N=C(SCC(=O)Nc3ccc(N(C)C)cc3)N2C1=O (centres undefined) | 0% | 4% | x | x
O=[N+]([O-])c1ccc(/C=N/NC(=S)Nc2ccccc2F)o1 | u | 52% | 21 | 34*
Cc1cc2nc(-c3ccc(SCC(=O)Nc4nccs4)nc3)[nH]c2cc1C | -2% | -7% | 15 | 39*
Cn1nnnc1SCC1=C(C(=O)O)N2C(=O)C(NC(=O)C3CC3c3ccccc3)C2SC1 (centres undefined) | 2.5µM* | 8% | -3 | 2
CC(=O)c1cc2c(cc1NC(=O)CCn1cnnn1)OCO2 | 50µM* | -11% | 6 | -5
COc1ccc(Oc2ncc3ncc(=O)n(Cc4cccc(OC)c4)c3n2)cc1 | x | -14% | x | x
COC(=O)c1cc(NS(=O)(=O)c2cc(Br)cc3c2N(C(C)=O)CC3)cc(C(=O)OC)c1 | 4% | 40% | x | x
CC(CNC(=O)c1ccc(Cn2c(SCc3ccccc3)nc3cccnc32)cc1)c1ccccc1 (centres undefined) | 4% | -4% | x | x
CCOc1cc(N2CCOCC2)c(OCC)cc1NC(=O)c1ccc2ncsc2c1 | -1% | -11% | x | x
SMILES | Sm TGR inh | FMDV antiviral | Shiga inhibitor | Cycloheximide cs
C/C(Cn1nc([N+](=O)[O-])cc1C)=N\NC(=O)COc1ccccc1[N+](=O)[O-] | 7% | -16% | + | 25*
O=C(O)c1ccccc1C(=O)NCC(O)COc1ccc(Cl)cc1 (centres undefined) | 1% | 21% | 55* | 38*
COc1cccc(-c2noc(-c3cccnc3)n2)c1 | 6% | 26% | 68* | 34*
O=C(CN1C(=O)c2ccccc2C1=O)Nc1sc2c(c1C(=O)NCC1CCCO1)CCC2 (centres undefined) | 79µM* | -18% | -4 | -1
Cc1nnc(NC(=O)C2CCN(S(=O)(=O)c3cc([N+](=O)[O-])ccc3Cl)CC2)o1 | 35µM* | -11% | x | x
COC(=O)c1c(N2C(=O)Nc3ccccc3N2O)sc2c1CCCC2 | -14% | 5% | -9 | -3
CC(C)CNC(=O)/C=C/c1cccs1 | 3% | 28% | 24 | 19*
O=C(COC(=O)c1cc(-c2ccccc2)nc2c(Cl)cccc12)c1ccc(F)cc1 | -3% | 0% | x | x
O=C(Nc1nnc(SCc2ccc(F)cc2)s1)C1CC(=O)N(c2ccc3c(c2)OCCO3)C1 (centres undefined) | -2% | -13% | 1 | 15*
COc1ccc(CNC(=O)c2cc3c(=O)n(Cc4ccco4)ccc3nc2C)cc1 | u | -13% | x | x
Cc1cccc(C(=O)Nc2sc(-c3ccccc3)cc2C(=O)O)c1 | 7% | 41% | 127* | 46*
Cc1ccc(N=Nc2ccc(O)cc2)c(Br)c1 | 0% | -81% | 49* | 44*
O=C(NC1CCCCC1)c1ccc2c(c1)OCCO2 | -1% | 35% | 42* | 21*
COCc1c(C(=O)NC2CCCCC2)cnn1-c1nccc(-c2cc(C)sc2C)n1 | x | -17% | x | x
CC(=O)Nc1ccc(C(=O)Nc2cccc(-c3cnc4ccccc4n3)c2)cc1 | -15% | 22% | 30 | 18
Cc1ccc(NC(=O)c2cccc3c(=O)c4c([nH]c23)CCCC4)c(C)c1 | 4% | -13% | x | x
COc1cc(-c2nnc(SCCOc3ccc(Cl)cc3)o2)cc(OC)c1OC | -10% | u | x | x
Cc1ncc(C[n+]2csc(C)c2C)c(N)n1 | 25µM* | -19% | 9 | -2
COc1ccc(-c2cnc(C)o2)cc1S(=O)(=O)Nc1ccc(C)c(N(C)C)c1 | 0% | 55% | x | x
NC(=O)C1CCN(C(=O)c2ccccc2NC(=O)c2nsc3ccccc23)CC1 | 5% | 0% | x | x
O=C(CCNC(=O)c1ccco1)Nc1ccccc1 | 2% | -15% | 17 | 5
c1ccc(N2CCN(c3ncnc4sc5c(c34)CCC5)CC2)cc1 | -2% | -23% | -8 | -2
COc1ccc(NC(=O)CN2CCc3ccccc3C2)c(OC)c1 | -23% | 13% | -1 | 13*
COCc1nnc(NC(=O)c2ccc(NC(=O)C(C)C)cc2)s1 | -18% | 6% | 47 | -3
c1ccc(COc2ccc(OCCCn3cncn3)cc2)cc1 | -1% | -8% | 61* | 35*
SMILES | Sm TGR inh | FMDV antiviral | Shiga inhibitor | Cycloheximide cs
CCC(=O)NC1CCc2cccc(OC)c2C1 (centres undefined) | x | 2% | x | x
O=C(NCc1cccnc1)c1nn(-c2ccc(Cl)cc2)nc1CO | 1% | u | x | x
COc1ccc(/C=C2\SC(=N)N(c3nccs3)C2=O)cc1OC | 4% | u | -1 | 14*
Cc1ccc2oc(C(=O)Nc3c(C(=O)Nc4ccccc4)oc4ccccc34)cc(=O)c2c1 | 5% | u | x | x
Cn1ccsc1=NC(=O)c1ccc(Cl)cc1 | x | 0% | 113* | 39*
O=C(O)c1ccc(-c2ccc(OS(=O)(=O)c3ccccc3F)cc2)cc1 | 3% | 62% | 65* | 19*
COc1ccccc1NC(=S)NNC(=O)c1nn(C)c(C)c1Cl | -17% | 0% | 30 | 34*
NC(=O)n1c(O)c(C(=O)c2cccs2)c2cc(Cl)ccc21 | x | u | -5 | -5

Source: PubChem
